The values below come from PubChem BioAssay (NCATS).

Records with an inconclusive call do not appear. Activity calls are given as the source filed them. Calls follow the shape of the dose curve; as a rule, active = well fitted cell-killing curve with a large enough effect; inconclusive = small, poorly fitted or top-dose-only effect, or effect the other way; inactive = flat fitted curve, though single readings scatter.
% is scaled to controls: 0 for no effect and ±100 for the full control effect.

This assay has as its system Es-2. The assay can be described thus: Primary qHTS to identify gynecologic anti-cancer compounds using libraries of approved drugs and bioactive compounds (AID 1345084). Also: nearly all actives have a fitted effect of over 55% in size. The conditions noted are these: Gynecologic cancer cell panel viability, ATPlite luminescence, 48 h; series mostly up to 57.5 µM; activity change, negative = cytotoxicity: at the top concentration. In outline:
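Five-concentration response, 48 h; readout is ATP-driven luciferase luminescence.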
(In general: qHTS replaces the single test concentration by a dilution series.)
Regarding `C/C(=C\CCC1(C)C2CC3C(C2)C31C)C(=O)O` (stereo not given), the “activity change, negative = cytotoxicity” value was -15.8% (inactive).
As for `CCCC1=CC2=C(CO1)C(=O)C(C)(O)C(OC(=O)c1c(C)cc(OC)cc1O)C2` (stereo not given), the “activity change, negative = cytotoxicity” value is -12.8% [at 25.3 µM] (inactive).
Under `COc1cnc(-n2cnc(C)n2)c2[nH]cc(C(=O)C(=O)N3CCN(C(=O)c4ccccc4)CC3)c12` stands 5.35% (inactive); under `CCCC/C=C\CCCCCc1cc(=O)c2ccccc2n1C`, -4.12% [at 38.5 µM] (inactive); under `CCN1CCN(C(=O)N[C@@H](C(=O)N[C@@H]2C(=O)N3[C@@H]2SC(C)(C)[C@@H]3C(=O)O)c2ccccc2)C(=O)C1=O`, 5.6% (inactive).
Under `C[C@@H]1O[C@@H](O[C@@H]2[C@@H](O)[C@H](O[C@H]3[C@H](O[C@H]4CC[C@@]5(C)C(CC[C@]6(C)C5CC=C5[C@@H]7CC(C)(C)CC[C@]7(C(=O)O[C@@H]7O[C@H](CO)[C@@H](O)[C@H](O)[C@H]7O)CC[C@]56C)C4(C)C)O[C@H](C(=O)O)[C@@H](O)[C@@H]3O)OC[C@H]2O)[C@H](O)[C@H](O)[C@H]1O` (stereo not given in full) stands -9.99% [at 11.6 µM] (inactive); under `COC(=O)C1=COC(O[C@@H]2O[C@H](CO)[C@@H](O)[C@H](O)[C@H]2O)/C(=C\COC(=O)/C=C/c2ccccc2)C1CC(=O)OCCc1ccc(O)cc1` (stereo not given in full), -9.08% [at 25.3 µM] (inactive); under `C=CC(C)(O)CC/C=C(\C)C1CC=C(C)C(=O)O1` (stereo not given), 1.17% (inactive).
Under `COc1cc(/C=C/C(=O)OC[C@H]2O[C@@H](OC3CC(C)=C(C(=O)O)C(C)(C)C3)[C@H](O)[C@@H](O)[C@@H]2O)cc(OC)c1O` (stereo not given in full) stands -1.27% [at 25.3 µM] (inactive); under `CC1(C)C[C@H](O)C[C@@]2(C)[C@H]1[C@H](O)C=C1COC(=O)[C@@]12O`, -0.625% (inactive).
